Screens as filed in PubChem BioAssay.
Rows were chosen to be rich in hits. Some 1.3% of all compounds tested hit in one or more screens of this group.
ALOX12 inh = blocks human arachidonate 12S-lipoxygenase; P18054; 580,000 compounds, 1.1% hits; Potency, µM (highest dose often 108 µM), for the others: top-dose activity change, negative = inhibition, most hits filed as inhibitors; purified 12hLO, xylenol orange hydroperoxide absorbance; also: potency is read from the fitted curve at half-maximal effect; % is scaled to controls: 0 for no effect and ±100 for the full control effect
Target sequence (P18054 whole entry, looked up): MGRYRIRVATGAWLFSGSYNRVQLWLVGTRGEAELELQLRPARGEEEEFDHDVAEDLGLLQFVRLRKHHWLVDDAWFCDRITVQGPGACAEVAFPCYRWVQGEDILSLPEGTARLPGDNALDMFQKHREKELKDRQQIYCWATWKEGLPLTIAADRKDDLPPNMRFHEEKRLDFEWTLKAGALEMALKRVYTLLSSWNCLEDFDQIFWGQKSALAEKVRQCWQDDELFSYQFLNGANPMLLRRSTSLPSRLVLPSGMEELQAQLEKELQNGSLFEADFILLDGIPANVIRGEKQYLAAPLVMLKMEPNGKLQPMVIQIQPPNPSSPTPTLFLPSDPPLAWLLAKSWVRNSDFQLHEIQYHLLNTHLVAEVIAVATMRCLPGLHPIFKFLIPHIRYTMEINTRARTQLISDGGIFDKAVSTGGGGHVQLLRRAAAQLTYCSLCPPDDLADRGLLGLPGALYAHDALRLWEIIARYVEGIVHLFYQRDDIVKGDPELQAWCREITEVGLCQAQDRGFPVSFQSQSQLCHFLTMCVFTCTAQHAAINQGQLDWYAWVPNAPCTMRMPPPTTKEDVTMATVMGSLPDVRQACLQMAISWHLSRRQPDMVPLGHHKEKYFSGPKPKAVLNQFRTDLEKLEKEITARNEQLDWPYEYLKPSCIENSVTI
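Purified human 12hLO at 150 nM in 25 mM Hepes, 0.01% Triton X-100, pH 7.0, preincubated 15 min at room temperature with compound. Reaction started with 40 uM arachidonic acid, 30 min at room temperature. Hydroperoxide measured by Fe-xylenol orange, 573/405 nm absorbance ratio.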
Vif-A3G inh = blocks the Vif interaction with human APOBEC3G; 410,000 compounds, 0.076% hits; HeLa A3G-eYFP + Vif (tagged APOBEC3G with the HIV-1 protein that degrades it), YFP fluorescence, overnight; Potency, µM (series often up to 46.1 µM), without a hit: at the highest dose activity, negative = active, usual class: inhibitors; also: potency is read from the fitted curve at half-maximal effect; % is scaled to controls: 0 for no effect and ±100 for the full control effect; nearly all actives have a fitted effect of over 60% in size
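Read-out is eYFP fluorescence (Ex 488/Em 500-530) from Vif-expressing HeLa A3G-eYFP cells; more signal means A3G escaped Vif-mediated degradation. Cells plated overnight, compound pinned in, incubated overnight at 37 deg C.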
Vif-APOBEC3F blk = inhibitors of Vif-A3F interaction; 390,000 compounds, 0.2% hits; Potency, µM (top dose mostly 46.1 µM), for inactives: at the top dose activity, negative = active; AID 602313; HeLa A3F-eYFP + Vif (tagged APOBEC3F with the HIV-1 protein that degrades it), YFP fluorescence increase; also: potency is read from the fitted curve at half-maximal effect; % of control where 0% means no effect; nearly all actives have a fitted effect of over 65% in size
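HeLa cells stably expressing A3F-eYFP plus Vif, plated and incubated overnight at 37 deg C, then exposed to compounds overnight at 37 deg C. Blocked degradation read as raised yellow fluorescence (Ex 488/Em 500-530).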
GRP78 ERSR act = induces the endoplasmic reticulum stress response in human glioma cells | U87-MG GRP78 promoter luciferase reporter, 16 h | Potency, µM, inactives show at the highest dose activation, most hits filed as activators | 420,000 compounds, 0.02% hits; also: potency is read from the fitted curve at half-maximal effect; series mostly up to about 76 µM; % of control where 0% means no effect; nearly all actives have a fitted effect of over 35% in size
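Stably transfected U87-MG human glioma cells carrying a GRP78-based luminescent sensor were seeded at 1000 cells/well, pin-dosed with compounds and incubated 16 h. Luciferase reagent was then added, and end-point luminescence was read after 10 min at room temperature.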
TRPML1 ag = agonists of human TRPML1 channel | activation, % (test concentration not listed) | 410,000 compounds, 0.12% hits | TRPML1-expressing cells, Ca2+ dye fluorescence, FDSS | Q9GZU1; in the data active = activation above about 50%; inconclusive = mostly about 30% to 49%; also: 0% is about no effect
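TRPML1-DL cells, Tet-induced overnight (~16 h, 37 degrees C), loaded 45-90 min at room temperature with Ca8 no-wash calcium dye plus quencher. FDSS fluorescence: 10 s baseline, compound pin-transfer, 110 s agonist read, then EC80 54-4 (4uM final) and 110 s antagonist read.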
TRPML1 blocker = human mucolipin-1 channel inhibition; Q9GZU1; TRPML1-inducible cells, Ca2+ dye fluorescence, FDSS; active compounds read low; inhibition of EC80 agonist-evoked calcium signal; activity change, negative = inhibition, % (concentration not given with the values); 390,000 compounds, 0.02% hits; AID 624415; in the data active = activity change below about -50%; inconclusive = between about -30% and that limit;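 also: stimulus is agonist 54-4 at its EC80 concentration; % is scaled to controls: 0 for no effect and ±100 for the full control effect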
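Tet-induced TRPML1-DL cells loaded with Ca8 no-wash calcium dye were read kinetically on FDSS. Compound addition was followed by EC80 agonist 54-4 (4 uM final); inhibition was read over 110 s.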
* hit, by the source's call; u = inconclusive; x = no result shown. Unless noted, calls follow the shape of the dose curve; as a rule, active = well fitted curve in the direction sought with a large enough effect; inconclusive = small, poorly fitted or top-dose-only effect, or another doubt; inactive = no such curve, though single readings can be large; an effect the other way counts as inactive or inconclusive.

SMILES | ALOX12 inh | Vif-A3G inh | Vif-APOBEC3F blk | GRP78 ERSR act | TRPML1 ag | TRPML1 blocker
Cc1noc(C)c1CC(=O)NC1CCCc2c1[nH]c1ccccc21 (stereo not drawn) | -5% | x | x | x | x | x
COc1ccc(-c2nc(NC(=O)c3cc(OC)c(OC)c(OC)c3)sc2C)cc1 | 45µM* | x | x | x | x | x
CC1=C(C(=O)OCc2ccccc2)C(c2ccc([N+](=O)[O-])cc2)NC(=O)N1C (stereo not drawn) | -30% | 6% | 9% | -5% | 0 | 3
COc1ccc(OCC(=O)NC(=S)Nc2ccc(S(=O)(=O)Nc3cc(OC)nc(OC)n3)cc2)cc1 | u | -1% | 9% | -4% | 1 | 4
CCCC[n+]1c2ccccc2cc2ccccc21 | 8.9µM* | -21% | -7% | 5% | 2 | 4
N#Cc1nc(-c2ccco2)oc1N1CCN(Cc2ccc(Br)cc2)CC1 | -26% | x | x | x | x | x
CCCCN(Cc1ccccc1)c1ccc(C(=O)O)cc1NS(=O)(=O)c1ccc(CC(C)C)cc1 | 14µM* | x | x | x | x | x
COc1cc(/C=C2/C(=O)NN(c3ccc(C)c(Cl)c3)C2=O)cc([N+](=O)[O-])c1O | 40µM* | -1% | -5% | 1% | 1 | 24
CC1Cc2nc(SCC(=O)N3CCCC3)n(-c3ccc(F)cc3)c(=O)c2S1 (stereo not drawn) | -7% | x | x | x | x | x
O=S(=O)(c1ccc(-c2csc(Nc3cccc4ccccc34)n2)cc1)N1CCCCC1 | 16µM* | x | x | x | x | x
O=c1cc(-c2ccccc2F)oc2ccc(F)cc12 | -12% | x | x | x | x | x
O=C(NC(=S)Nc1ccc(S(=O)(=O)Nc2ncccn2)cc1)c1ccc(Br)cc1 | 20µM* | 0% | 17% | -2% | 2 | 1
CCOc1cccc(C(=O)NC(=S)Nc2cccc(C)c2)c1 | 20µM* | -1% | -8% | 8% | 3 | -8
CC(SC1CCCC1)C(=O)Nc1ccc2c(c1)CCC2 (stereo not drawn) | -16% | x | x | x | x | x
CC1CCCCC1NC(=S)NC(=O)c1cccs1 (stereo not drawn) | 14µM* | -11% | u | 4% | 3 | -6
Cc1cc(SCC(=O)c2ccc(O)c(O)c2)n2nc(C)c(-c3ccccc3)c2n1 | 40µM* | u | -17% | -6% | x | x
O=C(NC1CCN(c2cc(C(F)(F)F)ncn2)CC1)c1ccccc1 | 45µM* | x | x | x | x | x
COc1ccc(N2CCN(C(=O)c3ccc4c(c3)NC(=O)C(CSCc3ccccc3F)N4)CC2)cc1 (stereo not drawn) | 4.5µM* | -1% | -10% | -4% | 0 | 7
Cc1cc(C(=O)O)ccc1NCc1ccncc1 | 0% | 0% | -4% | -2% | 1 | 3
O=C(O)c1cc(-c2c[nH]c3ccccc23)nc2cc3ccccc3cc12 | 13µM* | x | x | x | x | x
CCc1ccccc1NC(=S)/N=C(\N)Nc1nc(C)c2cc(C)ccc2n1 | 35µM* | -16% | -24% | -3% | 1 | -2
O=C(Cc1c[nH]c2ccccc12)NCCc1ccc(F)cc1 | -60% | x | x | x | x | x
CCOC(=O)c1c(NC(=O)C2=C(C)NC(=S)NC2c2ccc(C)cc2)sc(C)c1C (stereo not drawn) | 18µM* | 0% | 15% | -4% | 1 | 15
Cc1ccc(COC(=O)Cn2cnc3c2c(=O)n(C)c(=O)n3C)cc1 | -13% | x | x | x | x | x
C#CCOCCOCCOCCNc1nc(N2CCN(C(=O)[C@H]([C@@H](C)CC)n3cc(CCCN=C(N)N)nn3)CC2)nc(N2CCN(C(=O)[C@H]([C@@H](C)CC)n3cc(CCC(=O)O)nn3)CC2)n1 | 10µM* | -6% | -2% | -1% | 2 | 6
SMILES | ALOX12 inh | Vif-A3G inh | Vif-APOBEC3F blk | GRP78 ERSR act | TRPML1 ag | TRPML1 blocker
Cc1cc(NC(=O)CCNC(=O)c2ccc3ccccc3c2)n[nH]1 | 3% | x | x | x | x | x
COc1ccc(/C=C2\SC(=S)N(CCC(=O)Nc3ccccc3C(=O)O)C2=O)cc1 | 0% | -1% | -4% | -10% | 2 | 24
O=C(c1ccccc1)N1CCC(c2nn(-c3ccc(Cl)cc3)c(=O)[nH]2)CC1 | 35µM* | x | x | x | x | x
N#CC(c1cccc(C(F)(F)F)c1)(c1ncc(C(F)(F)F)cc1Cl)N1CCOCC1 (stereo not drawn) | 18% | 2% | -4% | -2% | 56* | -7
O=C(CCc1ccccc1)NNC(=S)NC(=O)c1ccc(Cl)cc1 | 13µM* | 0% | -2% | 5% | 8 | 21
CCN(CC)C(=O)CSc1nc2ccccc2c(=O)n1CCc1cccs1 | -55% | x | x | x | x | x
COc1ccc(C(=O)C(C)[n+]2ccc(C)c3ccccc32)cc1[N+](=O)[O-] (stereo not drawn) | u | 5.6µM* | u | 3% | u | -21
Cc1cc(C(=O)NC2CCCN(Cc3ccc(Cl)cc3)C2)c(C)o1 (stereo not drawn) | 16µM* | -1% | 4% | -5% | 0 | -3
